# Source: the supplement of paper PMC10849652
# The full data set covers some 7,900 targets. This sample favours those with a hit. About 0.6% of all pairs of compound and target were hits. A number with no mark means an inactive call.
# Tests used:
# Assay in all cases: log2 fold change, soluble protein after heating vs DMSO (PISA); higher = thermal stabilisation; K562 cells, 10 uM, 30 min; active = over 0.2 and 3.5 SD of the protein, either way, in both replicates (recomputed)
# [1] = compound: NC(=O)Nc1cc(-c2cccc(F)c2)sc1C(=O)N[C@H]1CCCNC1
# How it was run: (§1)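 Values are thermal stability changes relative to control samples and are taken from duplicates. They are stated as log2 fold changes. Before quantification by TMTpro 16plex LC-MS/MS with equalised channel sums, K562 cells at 2×10^6 cells/mL were treated with 10 μM compound for 30 min, heated in aliquots for 3 min across 48°C-58°C, pooled, extracted in PBS with 0.5% NP-40 at 4°C, and centrifuged at 21,000xg for 90 min to give the soluble supernatant.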
# [2] = compound: NC(=O)c1cnc(N[C@@H]2CCCC[C@@H]2N)nc1Nc1cccc(-n2nccn2)c1
# How it was run: as §1
# [3] = compound: NC1(c2ccc(-c3nc4ccn5c(=O)[nH]nc5c4cc3-c3ccccc3)cc2)CCC1
# How it was run: as §1
# [4] = compound: NCC(=O)Nc1ccc(-n2nc(C(F)(F)F)cc2-c2ccc3c(ccc4ccccc43)c2)cc1
# How it was run: as §1
# entinostat = compound: Nc1ccccc1NC(=O)c1ccc(CNC(=O)OCc2cccnc2)cc1 [entinostat]
# How it was run: as §1
# vorinostat = compound: O=C(CCCCCCC(=O)Nc1ccccc1)NO [vorinostat]
# How it was run: as §1
# citarinostat = compound: O=C(CCCCCCNC(=O)c1cnc(N(c2ccccc2)c2ccccc2Cl)nc1)NO [citarinostat]
# How it was run: as §1
# silmitasertib = compound: O=C(O)c1ccc2c(c1)nc(Nc1cccc(Cl)c1)c1ccncc12 [silmitasertib]
# How it was run: as §1
# [5] = compound: O=C1NC(=O)C(c2cnc3ccccn23)=C1c1cn2c3c(cc(F)cc13)CN(C(=O)N1CCCCC1)CC2
# How it was run: as §1
# [6] = compound: c1cc(OCCN2CCCCC2)cc(-c2n[nH]c3ccc(-c4nnc[nH]4)cc23)c1
# How it was run: as §1
# Chain of UniProt Q9P2H3 (Q9P2H3 whole entry, looked up): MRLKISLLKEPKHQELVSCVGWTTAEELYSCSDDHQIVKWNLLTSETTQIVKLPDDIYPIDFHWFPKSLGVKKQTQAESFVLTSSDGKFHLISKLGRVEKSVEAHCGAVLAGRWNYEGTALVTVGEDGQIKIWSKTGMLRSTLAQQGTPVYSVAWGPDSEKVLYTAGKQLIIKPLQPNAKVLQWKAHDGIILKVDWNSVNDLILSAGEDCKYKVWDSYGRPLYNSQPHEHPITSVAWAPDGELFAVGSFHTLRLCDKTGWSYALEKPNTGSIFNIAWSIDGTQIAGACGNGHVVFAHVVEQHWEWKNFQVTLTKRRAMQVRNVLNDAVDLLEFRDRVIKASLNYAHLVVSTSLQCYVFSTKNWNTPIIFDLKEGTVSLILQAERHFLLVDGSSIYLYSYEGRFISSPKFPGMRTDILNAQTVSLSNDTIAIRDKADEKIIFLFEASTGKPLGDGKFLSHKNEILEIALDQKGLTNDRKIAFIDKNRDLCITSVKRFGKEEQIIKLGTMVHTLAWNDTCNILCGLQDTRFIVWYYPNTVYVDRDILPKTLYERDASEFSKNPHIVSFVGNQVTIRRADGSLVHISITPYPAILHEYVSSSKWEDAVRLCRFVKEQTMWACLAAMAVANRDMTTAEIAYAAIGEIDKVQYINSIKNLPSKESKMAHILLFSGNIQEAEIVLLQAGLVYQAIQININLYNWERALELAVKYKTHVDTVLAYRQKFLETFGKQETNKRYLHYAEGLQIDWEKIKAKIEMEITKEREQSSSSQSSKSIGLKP
# Chain of UniProt Q8N2G8 (Q8N2G8 whole entry, looked up): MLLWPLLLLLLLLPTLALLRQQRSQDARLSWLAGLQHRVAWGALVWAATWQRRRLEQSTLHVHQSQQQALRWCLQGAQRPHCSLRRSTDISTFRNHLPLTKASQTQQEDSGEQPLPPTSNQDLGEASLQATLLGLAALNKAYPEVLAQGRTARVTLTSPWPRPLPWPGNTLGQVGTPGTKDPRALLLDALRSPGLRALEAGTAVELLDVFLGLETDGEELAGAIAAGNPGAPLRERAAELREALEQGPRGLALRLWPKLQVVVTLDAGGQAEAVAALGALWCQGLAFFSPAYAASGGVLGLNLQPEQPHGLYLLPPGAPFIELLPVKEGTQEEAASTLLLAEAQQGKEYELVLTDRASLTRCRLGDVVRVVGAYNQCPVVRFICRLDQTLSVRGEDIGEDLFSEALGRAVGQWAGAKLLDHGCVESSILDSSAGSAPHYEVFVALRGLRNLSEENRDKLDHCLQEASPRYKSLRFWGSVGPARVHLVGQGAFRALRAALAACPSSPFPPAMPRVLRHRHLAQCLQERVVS
# Chain of UniProt P37268 (P37268 whole entry, looked up): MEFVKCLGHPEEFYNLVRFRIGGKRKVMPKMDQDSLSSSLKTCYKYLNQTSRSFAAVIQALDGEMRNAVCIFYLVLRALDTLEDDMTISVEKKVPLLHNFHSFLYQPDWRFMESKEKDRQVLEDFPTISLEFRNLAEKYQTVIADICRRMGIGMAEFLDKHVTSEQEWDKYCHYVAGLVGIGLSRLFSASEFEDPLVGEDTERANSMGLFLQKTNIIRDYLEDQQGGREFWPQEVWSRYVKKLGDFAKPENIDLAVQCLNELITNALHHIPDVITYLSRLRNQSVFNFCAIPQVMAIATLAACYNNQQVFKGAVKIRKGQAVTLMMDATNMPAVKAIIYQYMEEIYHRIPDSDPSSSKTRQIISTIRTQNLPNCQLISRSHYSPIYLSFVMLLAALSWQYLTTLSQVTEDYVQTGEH
# Chain of UniProt P13807 (P13807 whole entry, looked up): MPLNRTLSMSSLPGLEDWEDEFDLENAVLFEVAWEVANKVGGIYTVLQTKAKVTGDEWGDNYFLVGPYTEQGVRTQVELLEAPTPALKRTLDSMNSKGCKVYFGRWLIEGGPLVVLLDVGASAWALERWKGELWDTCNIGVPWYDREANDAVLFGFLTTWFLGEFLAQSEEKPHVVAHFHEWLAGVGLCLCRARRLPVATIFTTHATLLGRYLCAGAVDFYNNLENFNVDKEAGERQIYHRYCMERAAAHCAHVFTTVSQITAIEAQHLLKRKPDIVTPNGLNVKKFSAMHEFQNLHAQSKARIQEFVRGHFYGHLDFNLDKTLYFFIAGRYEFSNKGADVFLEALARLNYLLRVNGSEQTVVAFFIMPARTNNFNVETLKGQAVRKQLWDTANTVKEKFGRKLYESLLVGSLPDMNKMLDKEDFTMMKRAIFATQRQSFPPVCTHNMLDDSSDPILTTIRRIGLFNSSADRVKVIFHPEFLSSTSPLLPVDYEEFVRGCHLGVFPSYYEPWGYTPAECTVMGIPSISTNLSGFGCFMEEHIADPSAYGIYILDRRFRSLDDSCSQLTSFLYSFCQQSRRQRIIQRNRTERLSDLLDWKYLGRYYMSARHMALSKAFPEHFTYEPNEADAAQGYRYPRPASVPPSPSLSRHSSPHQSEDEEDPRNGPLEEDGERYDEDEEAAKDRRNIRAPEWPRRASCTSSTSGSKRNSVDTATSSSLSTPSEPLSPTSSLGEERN
# Chain of UniProt P01112 (P01112 whole entry, looked up): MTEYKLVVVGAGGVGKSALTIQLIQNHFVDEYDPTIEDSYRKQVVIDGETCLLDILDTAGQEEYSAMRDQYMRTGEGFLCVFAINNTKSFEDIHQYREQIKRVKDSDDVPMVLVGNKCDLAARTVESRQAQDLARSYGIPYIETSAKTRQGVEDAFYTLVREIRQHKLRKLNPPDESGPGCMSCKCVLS
# Chain of UniProt O75146 (O75146 whole entry, looked up): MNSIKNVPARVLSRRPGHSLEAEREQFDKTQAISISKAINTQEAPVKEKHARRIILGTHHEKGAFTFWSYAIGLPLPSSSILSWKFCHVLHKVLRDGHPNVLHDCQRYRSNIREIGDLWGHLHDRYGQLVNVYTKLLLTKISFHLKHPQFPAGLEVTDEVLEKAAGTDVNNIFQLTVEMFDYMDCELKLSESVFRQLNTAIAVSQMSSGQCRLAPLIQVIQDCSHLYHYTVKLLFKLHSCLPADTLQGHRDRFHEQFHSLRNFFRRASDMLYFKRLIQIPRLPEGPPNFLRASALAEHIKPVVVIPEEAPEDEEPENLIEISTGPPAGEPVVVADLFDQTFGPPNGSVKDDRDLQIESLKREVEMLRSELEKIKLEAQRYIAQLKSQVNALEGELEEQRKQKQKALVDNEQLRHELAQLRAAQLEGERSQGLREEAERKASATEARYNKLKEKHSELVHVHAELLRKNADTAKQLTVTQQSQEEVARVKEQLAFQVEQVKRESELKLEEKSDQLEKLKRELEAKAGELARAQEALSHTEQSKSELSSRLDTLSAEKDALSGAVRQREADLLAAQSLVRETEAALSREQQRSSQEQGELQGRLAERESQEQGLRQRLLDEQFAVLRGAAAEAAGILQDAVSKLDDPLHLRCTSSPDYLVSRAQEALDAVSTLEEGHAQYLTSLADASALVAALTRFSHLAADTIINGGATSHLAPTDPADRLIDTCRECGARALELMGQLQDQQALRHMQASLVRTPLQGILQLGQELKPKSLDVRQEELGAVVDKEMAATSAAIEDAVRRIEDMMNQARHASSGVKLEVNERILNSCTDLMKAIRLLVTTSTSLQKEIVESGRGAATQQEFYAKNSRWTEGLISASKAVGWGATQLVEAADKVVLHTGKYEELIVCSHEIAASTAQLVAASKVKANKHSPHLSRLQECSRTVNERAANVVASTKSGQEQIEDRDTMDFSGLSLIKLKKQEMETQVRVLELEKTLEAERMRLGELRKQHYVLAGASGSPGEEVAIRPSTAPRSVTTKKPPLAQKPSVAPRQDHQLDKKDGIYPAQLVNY
# Chain of UniProt P69905 (P69905 whole entry, looked up): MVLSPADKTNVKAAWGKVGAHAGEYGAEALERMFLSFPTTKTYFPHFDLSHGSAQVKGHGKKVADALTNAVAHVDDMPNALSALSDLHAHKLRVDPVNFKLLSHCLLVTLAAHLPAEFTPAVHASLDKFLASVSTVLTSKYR
# Chain of UniProt Q9Y6M1 (Q9Y6M1 whole entry, looked up): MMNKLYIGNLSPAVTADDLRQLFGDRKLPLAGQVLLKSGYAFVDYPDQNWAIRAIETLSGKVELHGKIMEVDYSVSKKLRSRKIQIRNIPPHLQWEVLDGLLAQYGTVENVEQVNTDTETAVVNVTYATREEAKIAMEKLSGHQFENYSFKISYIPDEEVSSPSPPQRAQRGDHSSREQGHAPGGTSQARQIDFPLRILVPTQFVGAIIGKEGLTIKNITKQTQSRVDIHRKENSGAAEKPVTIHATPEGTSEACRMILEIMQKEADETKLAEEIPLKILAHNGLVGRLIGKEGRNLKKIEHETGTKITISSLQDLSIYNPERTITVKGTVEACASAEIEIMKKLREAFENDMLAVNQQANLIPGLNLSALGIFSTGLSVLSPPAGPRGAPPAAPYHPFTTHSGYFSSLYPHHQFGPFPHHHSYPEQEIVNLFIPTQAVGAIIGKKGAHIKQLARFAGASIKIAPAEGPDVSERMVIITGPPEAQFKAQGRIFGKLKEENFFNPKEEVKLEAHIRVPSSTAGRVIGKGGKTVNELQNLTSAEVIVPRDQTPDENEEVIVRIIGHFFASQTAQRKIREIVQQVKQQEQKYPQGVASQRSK
# Chain of UniProt O43427 (O43427 whole entry, looked up): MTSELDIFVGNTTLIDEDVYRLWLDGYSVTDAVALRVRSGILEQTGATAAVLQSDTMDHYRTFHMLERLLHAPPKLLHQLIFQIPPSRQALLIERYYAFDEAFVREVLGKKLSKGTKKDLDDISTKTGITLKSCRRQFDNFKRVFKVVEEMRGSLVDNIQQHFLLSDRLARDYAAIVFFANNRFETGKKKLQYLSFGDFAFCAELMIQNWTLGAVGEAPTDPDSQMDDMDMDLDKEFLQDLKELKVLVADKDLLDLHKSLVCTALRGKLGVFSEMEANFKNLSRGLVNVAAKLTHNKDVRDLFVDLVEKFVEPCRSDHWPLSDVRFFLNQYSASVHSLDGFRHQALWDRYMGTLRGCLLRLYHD
# Chain of UniProt Q9H0R8 (Q9H0R8 whole entry, looked up): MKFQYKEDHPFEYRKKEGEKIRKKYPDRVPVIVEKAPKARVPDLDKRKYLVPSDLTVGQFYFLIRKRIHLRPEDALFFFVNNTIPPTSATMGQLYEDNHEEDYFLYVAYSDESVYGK
Target,log2 fold change [1],log2 fold change [2],log2 fold change [3],log2 fold change [4],log2 fold change (entinostat),log2 fold change (vorinostat),log2 fold change (citarinostat),log2 fold change (silmitasertib),log2 fold change [5],log2 fold change [6]
HNRNPUL1 (UniProt Q9BUJ2),-0.059,0.028,-0.081,-0.059,-0.012,0.03,0.002,0.034,0.08,-0.046
HIST2H2BF isoform 2 (UniProt Q5QNW6),0.048,0.225,0.48,-0.029,0.159,0.123,-0.001,-0.064,0.101,0.016
HADHB (UniProt P55084),-0.079,0.021,0.104,0.078,0.014,0,0.037,-0.115,0.716 (active),-0.056
HIKESHI (UniProt Q53FT3),0,-0.045,-0.046,-0.053,-0.003,-0.05,0.021,0.002,0.026,-0.056
HRAS (UniProt P01112),0.103,0.233,0.071,0.366 (active),-0.012,-0.009,-0.067,0.003,0,0.007
GABARAPL1 isoform 2 (UniProt Q9H0R8),-0.051,-0.13,-0.252 (active),-0.134,-0.009,-0.028,0.038,-0.083,-0.049,0.021
FUT8 (UniProt Q9BYC5),-0.022,0.094,-0.107,-0.014,0.042,-0.001,0.108,0.013,-0.146,0.027
IFT80 isoform 3 (UniProt Q9P2H3),0.027,0.031,-0.081,0.003,-0.005,0.04,0.011,-0.085,-0.086,-0.093
HSPA8 (UniProt E9PN89),-0.317,-0.283,-0.172,-0.372,-0.135,-0.057,-0.304,0.365,-0.102,-0.394
GALNT4 (UniProt Q8N4A0),-0.013,-0.117,-0.072,-1.32 (active),-0.064,0.055,0.009,0.003,0.051,-0.064
IGF2BP2 (UniProt Q9Y6M1),0.014,-0.051,0.237,0.045,0.015,0.128,-0.178,0.16,0.155,-0.208
FDFT1 (UniProt P37268),0.044,0.064,-0.042,0.035,-0.008,-0.018,0.086,-0.031,0.004,0.093
HNRNPH1 (UniProt P31943),0.052,-0.023,-0.075,-0.059,0.118,0.168,0.09,0.024,-0.105,-0.074
IFI30 (UniProt P13284),0.035,0.127,-0.048,0.083,-0.052,0.03,0.059,-0.052,0.128,-0.028
HMGN2 (UniProt P05204),0.071,0.07,0.139,0.027,-0.092,-0.225,-0.129,0.02,0.067,0.151
GPKOW (UniProt Q92917),-0.014,0,-0.096,-0.216,0.042,0.122,0.048,-0.078,-0.061,-0.01
FIBP (UniProt O43427),-0.018,0.023,0.011,-0.117,-0.005,-0.067,0.297,-0.05,-0.031,-0.106
GALC (UniProt P54803),0.015,0.016,-0.165,0.001,-0.012,-0.138,0.017,0.042,0,0.096
HIP1R (UniProt O75146),-0.032,-0.001,-0.138,0.014,0.027,0.069,0.022,0,-0.024,-0.005
GLA (UniProt P06280),0.04,-0.049,-0.143,-0.066,-0.034,0.056,0.027,-0.03,-0.036,0.029
GMEB1 (UniProt Q9Y692),0.066,-0.072,-0.047,0.027,0.073,0.001,0.057,0.112,-0.053,-0.004
GEMIN6 (UniProt Q8WXD5),0.066,0.015,-0.108,0.099,-0.005,-0.04,-0.12,0.015,-0.139,-0.106
HNRNPK isoform 2 (UniProt P61978),-0.045,-0.086,-0.073,-0.093,0.056,0.065,0.05,-0.017,-0.137,-0.038
FAM91A1 (UniProt Q658Y4),-0.009,-0.061,-0.08,-0.042,-0.003,0.004,-0.003,0.073,-0.346,-0.084
GIGYF2 (UniProt Q6Y7W6),-0.102,-0.062,-0.046,-0.079,0.024,0.103,0.06,-0.004,-0.016,-0.065
GTF2A2 (UniProt P52657),0.023,-0.028,-0.038,-0.008,0.03,-0.044,0.058,-0.008,-0.014,0
GLUD1 (UniProt P00367),-0.058,-0.014,-0.043,-0.032,-0.051,-0.061,-0.023,-0.095,0.082,0.052
HBA1 (UniProt P69905),0.016,0.032,0.003,0.103,0.059,-0.031,0.007,-0.036,-0.037,0.012
GYS1 (UniProt P13807),-0.05,-0.027,0.05,0.091,-0.077,-0.125,-0.103,0.05,-0.002,-0.301
GHDC (UniProt Q8N2G8),-0.021,0.013,0.005,-0.018,0.004,-0.023,0.045,0.001,-0.045,-0.03
